# For some assays here: Entries with a potency or affinity are not part of this list.
# Assays:
# Parameters in all cases: scale not given: direction of the effect not stated beside the values
# [1] = target: Protein translocase subunit SecA (Escherichia coli (strain K12)) (UniProt P10408); test: Assay to Identify E. coli SecA ATPase Inhibitors; assay type: functional; conditions: 30 µM
# [2] = target: T1, Ubiquitin-activating enzyme e1, putative (Leishmania donovani (strain BPK282A1)) (UniProt E9BSI1); test: Leishmania donovani Ubiquitin Activating Enzyme (LdE1); assay type: functional; conditions: 30 µM
# T1 sequence (whole entry): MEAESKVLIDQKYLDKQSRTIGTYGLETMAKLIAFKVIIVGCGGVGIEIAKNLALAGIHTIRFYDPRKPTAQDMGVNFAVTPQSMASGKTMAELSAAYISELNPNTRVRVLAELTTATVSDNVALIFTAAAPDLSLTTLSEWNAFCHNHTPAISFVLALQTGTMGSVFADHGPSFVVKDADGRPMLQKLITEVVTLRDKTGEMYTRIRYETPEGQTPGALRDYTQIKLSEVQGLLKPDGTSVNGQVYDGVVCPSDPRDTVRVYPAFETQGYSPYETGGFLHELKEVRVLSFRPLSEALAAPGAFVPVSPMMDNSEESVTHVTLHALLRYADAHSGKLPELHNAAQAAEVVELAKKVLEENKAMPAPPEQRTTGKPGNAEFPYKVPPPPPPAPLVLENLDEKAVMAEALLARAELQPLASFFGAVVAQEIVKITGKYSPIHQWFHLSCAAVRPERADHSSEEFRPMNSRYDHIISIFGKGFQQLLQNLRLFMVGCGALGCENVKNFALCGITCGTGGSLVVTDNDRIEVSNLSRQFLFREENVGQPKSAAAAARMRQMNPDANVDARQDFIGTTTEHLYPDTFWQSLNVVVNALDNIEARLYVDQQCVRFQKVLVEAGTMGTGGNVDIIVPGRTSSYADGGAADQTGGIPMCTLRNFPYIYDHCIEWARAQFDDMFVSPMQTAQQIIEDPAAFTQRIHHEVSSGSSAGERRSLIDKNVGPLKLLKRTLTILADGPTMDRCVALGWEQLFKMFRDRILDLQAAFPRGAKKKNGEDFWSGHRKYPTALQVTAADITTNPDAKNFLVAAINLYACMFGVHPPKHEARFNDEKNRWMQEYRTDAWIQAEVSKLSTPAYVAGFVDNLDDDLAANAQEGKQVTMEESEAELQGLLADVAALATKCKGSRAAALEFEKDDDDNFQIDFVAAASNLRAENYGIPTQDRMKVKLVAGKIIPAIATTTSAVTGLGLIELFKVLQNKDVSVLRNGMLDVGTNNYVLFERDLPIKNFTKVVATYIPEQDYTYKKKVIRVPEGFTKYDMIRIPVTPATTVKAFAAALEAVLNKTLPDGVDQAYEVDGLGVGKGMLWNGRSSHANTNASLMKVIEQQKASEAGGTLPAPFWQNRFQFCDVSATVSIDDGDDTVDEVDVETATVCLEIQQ
# [3] = target: AMP-activated protein kinase, AMPK (Homo sapiens) (UniProt P54646+O43741+P54619+Q9UGJ0+Q9Y478+Q13131+Q9UGI9); test: AMP-dependent Kinase enzyme assay. An in vitro enzyme assay that detects ADP turnover that is directly proportional to AMPK activity. This uses naive AMPK that is activated during the assay with MK-8722; assay type: functional; conditions: 30 µM
# [4] = target: Sialic acid-binding Ig-like lectin 9 (Homo sapiens) (UniProt Q9Y336); test: Hs-Siglec9 ALPHAscreen SOP 20170721; conditions: 10 µM
# Trypanosoma cruzi = test: Trypanosoma cruzi phosphomannomutase and mannose-1-phosphate guanylyltransferase assay; assay type: functional; conditions: 10 µM
# [5] = target: T2, Arginase-2, mitochondrial (Homo sapiens) (UniProt P78540); test: in vitro enzyme assay to detect the production of urea directly proportional to the activity of Arginase II; assay type: functional; conditions: 33.3 µM; also: in the data most compounds retested in dose-response had high values
# T2 sequence (whole entry): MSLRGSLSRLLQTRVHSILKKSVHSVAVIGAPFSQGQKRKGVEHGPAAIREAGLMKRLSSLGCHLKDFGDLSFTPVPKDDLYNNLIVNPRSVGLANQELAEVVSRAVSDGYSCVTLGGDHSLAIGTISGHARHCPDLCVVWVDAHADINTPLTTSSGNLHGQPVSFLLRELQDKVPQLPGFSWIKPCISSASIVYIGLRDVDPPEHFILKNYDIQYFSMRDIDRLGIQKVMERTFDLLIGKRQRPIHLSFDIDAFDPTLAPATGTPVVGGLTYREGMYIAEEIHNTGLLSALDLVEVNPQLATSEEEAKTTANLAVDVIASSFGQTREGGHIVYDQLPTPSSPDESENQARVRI
# [6] = target: T3, Proteasome subunit beta (Trypanosoma cruzi) (UniProt O96673); test: Trypanosoma cruzi proteasome chymotrypsin-like activity (TcProtChymo) assay.; also: in the data most compounds retested in dose-response had high values; assay type: functional; conditions: 9.37 µM
# T3 sequence (whole entry): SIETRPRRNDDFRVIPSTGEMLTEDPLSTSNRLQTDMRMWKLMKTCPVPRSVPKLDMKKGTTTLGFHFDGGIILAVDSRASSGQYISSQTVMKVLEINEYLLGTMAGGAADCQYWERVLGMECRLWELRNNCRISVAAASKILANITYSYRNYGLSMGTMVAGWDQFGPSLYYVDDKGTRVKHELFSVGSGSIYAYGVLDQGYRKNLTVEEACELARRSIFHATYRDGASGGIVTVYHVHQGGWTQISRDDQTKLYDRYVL
# Homo sapiens = species on record: Homo sapiens; test: To identify inhibition of the IFN signalling (Jak-Stat) pathway via expression of an eGFP reporter gene under the control of an IFN-stimulated response element (ISRE) containing MxA promoter.; assay type: functional; conditions: 30 µM
# [7] = target: T4, Tyrosyl-tRNA synthetase, putative (Trypanosoma cruzi (strain CL Brener)) (UniProt Q4DSP6); test: Trypanosoma cruzi tyrosyl tRNA synthetase (TcYRS) _High Tyrosine SOP; assay type: functional; conditions: 30 µM; also: in the data most compounds retested in dose-response had high values
# T4 sequence (whole entry): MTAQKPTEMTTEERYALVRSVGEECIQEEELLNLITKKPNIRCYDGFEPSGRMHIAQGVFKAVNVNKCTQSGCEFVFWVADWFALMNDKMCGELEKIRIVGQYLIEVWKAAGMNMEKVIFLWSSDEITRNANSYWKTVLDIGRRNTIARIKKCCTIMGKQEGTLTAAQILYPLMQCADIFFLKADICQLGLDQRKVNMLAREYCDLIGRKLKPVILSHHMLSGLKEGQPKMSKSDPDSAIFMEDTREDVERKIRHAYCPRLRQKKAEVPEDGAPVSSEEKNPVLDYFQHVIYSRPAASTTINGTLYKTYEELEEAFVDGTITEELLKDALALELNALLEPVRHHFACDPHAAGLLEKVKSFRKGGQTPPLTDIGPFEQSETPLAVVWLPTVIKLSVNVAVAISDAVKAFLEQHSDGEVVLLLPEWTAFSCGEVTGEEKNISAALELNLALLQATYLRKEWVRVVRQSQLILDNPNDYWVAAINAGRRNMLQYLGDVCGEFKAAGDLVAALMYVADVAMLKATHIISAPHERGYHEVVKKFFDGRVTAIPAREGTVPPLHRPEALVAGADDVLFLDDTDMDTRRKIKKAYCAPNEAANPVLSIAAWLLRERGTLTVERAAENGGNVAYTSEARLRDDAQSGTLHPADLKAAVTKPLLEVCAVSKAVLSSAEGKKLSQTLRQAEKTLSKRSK
# [8] = target: T4, Tyrosyl-tRNA synthetase, putative (Trypanosoma cruzi (strain CL Brener)); test: Trypanosoma cruzi tyrosyl tRNA synthetase (TcYRS) SOP; assay type: functional; conditions: 30 µM
# [9] = target: Chromo domain-containing protein 1 (Saccharomyces cerevisiae (strain ATCC 204508 / S288c) (Baker's yeast)) (UniProt P32657); test: ScCHD-1 Enzyme Inhibition Assay; assay type: functional; conditions: 30 µM; also: in the data most compounds retested in dose-response had high values
# Chain of Chromo domain-containing protein 1 (Saccharomyces cerevisiae (strain ATCC 204508 / S288c) (Baker's yeast)) (P32657 whole entry, the tested form may be a part): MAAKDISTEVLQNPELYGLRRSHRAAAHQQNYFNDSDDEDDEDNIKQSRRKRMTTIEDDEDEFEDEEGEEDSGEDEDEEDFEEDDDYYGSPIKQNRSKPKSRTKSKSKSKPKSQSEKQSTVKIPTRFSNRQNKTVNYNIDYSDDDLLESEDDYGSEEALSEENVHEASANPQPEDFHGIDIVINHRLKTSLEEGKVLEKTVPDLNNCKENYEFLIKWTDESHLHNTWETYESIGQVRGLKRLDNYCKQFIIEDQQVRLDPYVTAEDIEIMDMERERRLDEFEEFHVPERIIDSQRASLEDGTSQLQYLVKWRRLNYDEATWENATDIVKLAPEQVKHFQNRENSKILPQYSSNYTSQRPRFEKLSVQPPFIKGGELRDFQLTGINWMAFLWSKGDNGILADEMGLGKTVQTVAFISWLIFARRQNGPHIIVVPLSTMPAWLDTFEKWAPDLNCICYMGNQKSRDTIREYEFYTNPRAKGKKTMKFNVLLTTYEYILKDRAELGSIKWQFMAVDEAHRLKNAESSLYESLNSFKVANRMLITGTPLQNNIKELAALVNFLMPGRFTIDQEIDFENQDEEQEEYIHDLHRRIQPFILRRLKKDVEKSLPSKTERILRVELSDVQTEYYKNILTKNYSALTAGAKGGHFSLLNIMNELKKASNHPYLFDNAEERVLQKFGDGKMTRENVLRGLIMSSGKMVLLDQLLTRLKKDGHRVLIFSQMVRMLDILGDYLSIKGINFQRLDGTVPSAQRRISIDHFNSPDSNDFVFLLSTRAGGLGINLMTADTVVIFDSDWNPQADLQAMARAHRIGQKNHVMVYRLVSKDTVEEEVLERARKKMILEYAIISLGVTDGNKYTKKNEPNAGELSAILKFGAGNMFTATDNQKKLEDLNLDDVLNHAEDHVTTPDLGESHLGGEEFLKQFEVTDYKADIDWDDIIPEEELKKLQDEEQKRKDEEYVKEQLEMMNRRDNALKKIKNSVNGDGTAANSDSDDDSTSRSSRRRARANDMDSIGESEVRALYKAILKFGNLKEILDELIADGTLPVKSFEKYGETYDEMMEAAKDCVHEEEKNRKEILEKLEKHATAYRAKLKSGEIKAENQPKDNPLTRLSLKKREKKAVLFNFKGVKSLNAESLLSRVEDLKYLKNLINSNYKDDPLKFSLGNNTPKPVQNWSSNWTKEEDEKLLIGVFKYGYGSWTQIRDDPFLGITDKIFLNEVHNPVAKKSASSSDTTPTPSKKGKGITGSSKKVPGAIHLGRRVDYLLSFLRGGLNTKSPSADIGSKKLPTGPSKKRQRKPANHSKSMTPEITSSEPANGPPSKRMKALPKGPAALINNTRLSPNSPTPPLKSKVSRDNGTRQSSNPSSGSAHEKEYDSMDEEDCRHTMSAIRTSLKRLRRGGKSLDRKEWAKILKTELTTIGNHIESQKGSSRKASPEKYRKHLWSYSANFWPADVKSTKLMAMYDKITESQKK
# Chain of Protein translocase subunit SecA (Escherichia coli (strain K12)) (P10408 whole entry): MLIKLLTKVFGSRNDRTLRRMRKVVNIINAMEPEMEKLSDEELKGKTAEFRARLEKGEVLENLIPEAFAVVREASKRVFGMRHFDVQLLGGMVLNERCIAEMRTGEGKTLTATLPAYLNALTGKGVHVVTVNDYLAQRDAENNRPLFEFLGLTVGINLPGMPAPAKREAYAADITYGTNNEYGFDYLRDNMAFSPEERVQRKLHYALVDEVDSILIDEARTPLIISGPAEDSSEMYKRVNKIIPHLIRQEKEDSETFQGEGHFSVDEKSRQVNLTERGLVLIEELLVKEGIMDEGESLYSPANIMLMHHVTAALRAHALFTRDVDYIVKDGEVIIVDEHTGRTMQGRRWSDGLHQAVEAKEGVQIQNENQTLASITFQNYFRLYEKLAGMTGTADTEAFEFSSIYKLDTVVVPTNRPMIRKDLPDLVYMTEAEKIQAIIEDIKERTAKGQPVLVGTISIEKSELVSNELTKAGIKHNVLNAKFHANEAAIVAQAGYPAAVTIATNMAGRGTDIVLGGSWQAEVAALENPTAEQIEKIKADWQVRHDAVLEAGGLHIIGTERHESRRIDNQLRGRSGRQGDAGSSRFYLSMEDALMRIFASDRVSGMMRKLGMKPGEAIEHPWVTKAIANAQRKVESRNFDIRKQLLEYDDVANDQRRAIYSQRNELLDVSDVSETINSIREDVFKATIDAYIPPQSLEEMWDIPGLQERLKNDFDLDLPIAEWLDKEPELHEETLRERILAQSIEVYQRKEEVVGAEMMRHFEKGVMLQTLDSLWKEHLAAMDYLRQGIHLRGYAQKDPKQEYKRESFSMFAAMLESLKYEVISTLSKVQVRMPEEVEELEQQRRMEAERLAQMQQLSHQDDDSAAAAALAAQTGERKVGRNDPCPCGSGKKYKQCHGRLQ
# Chain of Sialic acid-binding Ig-like lectin 9 (Homo sapiens) (Q9Y336 whole entry): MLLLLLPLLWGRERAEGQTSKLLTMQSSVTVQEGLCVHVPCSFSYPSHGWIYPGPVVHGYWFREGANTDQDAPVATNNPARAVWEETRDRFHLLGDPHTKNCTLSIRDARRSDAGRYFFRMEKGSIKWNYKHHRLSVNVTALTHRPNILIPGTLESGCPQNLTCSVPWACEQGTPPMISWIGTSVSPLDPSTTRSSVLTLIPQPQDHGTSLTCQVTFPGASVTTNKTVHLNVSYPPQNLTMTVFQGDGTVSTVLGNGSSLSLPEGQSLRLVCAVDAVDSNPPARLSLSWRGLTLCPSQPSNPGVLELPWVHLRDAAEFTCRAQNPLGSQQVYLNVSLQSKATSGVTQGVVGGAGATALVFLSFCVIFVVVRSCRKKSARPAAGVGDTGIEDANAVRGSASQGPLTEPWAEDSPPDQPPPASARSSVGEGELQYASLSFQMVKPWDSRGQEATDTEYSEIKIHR
Structure (SMILES),Percent Effect [1],Percent Effect [2],Percent Effect [3],Percent Effect [4],Percent Effect (Trypanosoma cruzi),Percent Effect [5],Percent Effect [6],Percent Effect (Homo sapiens),Percent Effect [7],Percent Effect [8],Percent Effect [9]
O=C(NCCCN1CCCC1=O)Nc1ccc(Br)cc1Cl,-4.26%,-4%,3.31%,6.15%,3.14%,-3.7%,7.02%,8.83%,0%,2.56%,-2.19%
CCOCC(=O)N1CCC(Oc2ccc(C(F)(F)F)cn2)CC1,0.852%,5.2%,2.97%,4.76%,-5.42%,13.6%,15.1%,12.1%,0%,3.85%,-4.83%
O=C(C1=CCCC1)N1CCO[C@H]2[C@@H](OCC3CC3)CC[C@@H]21,-3.62%,18.7%,-4.28%,-6.26%,2.51%,-51.1%,18.3%,-0.0365%,5.21%,22.5%,-7.27%
CCC(=O)N1CC[C@@H](c2ccc3ccccc3c2)[C@H](O)C1,-3.58%,8%,-2.44%,14.3%,5.94%,24%,16.2%,11.8%,4.92%,11.1%,-8.24%
COc1ccc(NC(C)C(=O)N2CCN(c3ncccn3)CC2)cn1 (configuration not stated),-5.21%,8.22%,-137%,-2.83%,3.13%,8.18%,0.71%,-4.13%,3.23%,7.5%,-3.06%
O=C(NCC(=O)N1CCCCC1)c1ccc(Cl)cc1I,-0.681%,5.41%,-6.27%,3.75%,8.49%,0%,10.5%,13.7%,2.65%,12.2%,-1.27%
Cc1ccc(CNC(=O)Nc2cc(C(F)(F)F)c[nH]c2=O)cn1,-3.22%,6.94%,7.59%,-6.47%,0.0972%,4.42%,11.6%,-18.5%,6.32%,12.8%,-5.05%
Cc1nc(C)n(CC2CCCN(Cc3nc(C4CC4)no3)C2)n1 (configuration not stated),-2.19%,21.6%,-9.55%,4.88%,3.11%,-4.41%,12.8%,2.75%,8.37%,23.5%,-12.5%
O=C(c1ccc(-n2cccn2)nc1)N1CCCN(c2cccnn2)CC1,-2.01%,0%,6.8%,-1.08%,-6.76%,1.47%,13%,-7.18%,-0.952%,0%,-11.3%
Cn1ncc2c1C(COCC1CC1)CN(Cc1ccc(F)cc1)C2 (configuration not stated),-0.87%,18.9%,3.73%,-11.9%,-1.07%,0.955%,8.12%,23.2%,2.16%,15.4%,-6.67%
CCc1cnc(N2CCC(=O)N(CC3CC3)C(C(C)C)C2)nc1 (configuration not stated),3.49%,13.5%,-2.35%,11.8%,-0.965%,4.29%,8.62%,29.3%,3.7%,12.2%,-1.36%
COc1ccccc1C(=O)NC(C)CC(=O)O (configuration not stated),-6.61%,11.4%,1.36%,-1.14%,1.74%,1.07%,2.92%,12.6%,5.21%,15.2%,-12.9%
CCN(CC)C(=O)Cn1ccc2cc(NC(=O)C3CC3)ccc21,-5.06%,15.8%,-9.59%,7.96%,6.39%,-3.06%,14.9%,4.68%,5.39%,21.9%,-12.7%
CN(C)c1nc2c(c(N3CCC(O)CC3)n1)CN(CC1CCNC1)CC2 (configuration not stated),-1.69%,10.8%,-1.59%,10.5%,0.193%,0.476%,10.9%,2.62%,12.2%,19.5%,-4.09%
Cc1ccoc1C(=O)NC1CCN(Cc2csc3c(F)cccc23)CC1,-4.82%,-1.27%,-4.47%,-1.87%,-0.308%,-3.66%,9.61%,17.2%,6.25%,10.1%,-13.8%
Cc1nn(C)c(N(C)C)c1CNCC(O)c1ccccc1 (configuration not stated),-0.702%,2.74%,-3.51%,-6.11%,-4.31%,3.64%,16.1%,-8.18%,3.23%,10%,-3.32%
Cc1nn(CC(C)C)c(N(C)C)c1CNCc1cc2ccccc2[nH]1,-3.68%,10.8%,-5.31%,5.12%,-2.17%,-3.21%,5.77%,2.34%,13.3%,16.1%,-8.01%
O=C(c1cccc(Cn2ccnc2)c1)N1CCCC(n2ccnc2)C1 (configuration not stated),-0.331%,16.2%,-8.78%,1.96%,5.11%,-2.4%,7%,29%,5.94%,25.6%,-6.66%
Cc1cnn(C2CN(CC(O)c3ccc(F)cc3)C2)c1 (configuration not stated),1.74%,-2.67%,-7.34%,3.97%,2.82%,8.33%,3.31%,17.9%,6.01%,13.6%,105%
CCn1cc(NC(=O)NCC2(N3CCOCC3)CCSC2)cn1 (configuration not stated),-1.63%,13.5%,2.58%,16.6%,1.74%,13.8%,17.2%,-1.24%,6.88%,7.32%,-4.92%
CC(C)N(C)Cc1nnc2n1CCN(Cc1ccncc1)CC2,-1.23%,8%,2.82%,-4.03%,-3.67%,-54.7%,2.73%,1.94%,-2.08%,5%,-6.5%
Cc1ccc(C(=O)N2CCn3cc(CN4CCCCC4)nc3C2)o1,-1.62%,-2.6%,0.425%,-11.1%,-1.48%,21.3%,5.57%,1.99%,-4.23%,-6.41%,8.37%

# — ChEMBL document CHEMBL3988442, “University of Dundee, Small-Polar-MMV Screening Library” (2021)
